The source of these data is PubChem BioAssay.

Structures are written as SMILES. Calls of active or inactive are those of the source.

In test [1] the test system is Plasmodium falciparum Sir2 (PF13_0152, Sir2A). In words: Plasmodium falciparum Sir2A binding compounds – biochemical, small-molecule microarray, 635 nm fluorescence, primary screen (AID 1098).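 Also: score merges spot fluorescence intensity with its signal-to-noise ratio.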 The settings on record: fluorescence 635 nm, higher = more signal.
The nature of test [2]: probe aDKK1 binding to arrayed compounds – biochemical, biotinylated probe, 635/667 nm fluorescence, primary screen (AID 1099).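 Also: score merges 667nm spot fluorescence with signal to noise across triplicate slides; reference of the scale not given here.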 The settings on record: small-molecule microarray, higher = more signal.
Test [3] in a line: probe aCHRDL2 binding to arrayed compounds – biochemical, biotinylated probe, 635/667 nm fluorescence, primary screen (AID 1100). The settings on record: small-molecule microarray, higher = more signal.
The nature of test [4]: change in splice reporter luminescence, either direction, cell-based, HEK293, spliceosome inhibition project, primary screen (AID 1101).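 Also: HEK293 cells carrying a splicing-competent luciferase reporter gene; test concentration not given here.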 The settings on record: HEK293 splicing luciferase reporter, 24 h, higher = more signal, called active from +8 up or from −8 down. In general terms: In a reporter assay the amount or activity of a reporter protein is the signal.
Test [5] deals with Fibroblast growth factor 10 (Homo sapiens) (UniProt O15520). As to the kind of experiment: compounds binding fibroblast growth factor 10 – biochemical, small-molecule microarray, 635 nm fluorescence, primary screen (AID 1102). To be noted: FGF10 binding, fluorescence 635 nm, higher = more signal.
In test [6] the test system is glycogen synthase kinase-3 (GSK3A per assay name; protocol says GSK3B). In words: compounds binding glycogen synthase kinase-3 – biochemical, small-molecule microarray, 635 nm fluorescence, GSK3A, primary screen (AID 1103). Also: the record names both GSK3A and GSK3B. To be noted: fluorescence 635 nm, higher = more signal.
Test [7] addresses Epidermal growth factor receptor (Homo sapiens) (UniProt P00533). In words: compounds binding epidermal growth factor receptor – biochemical, small-molecule microarray, 635 nm fluorescence, primary screen (AID 1104).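 Also: score merges 667 nm emission intensity with spot signal to noise over triplicate slides.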 The settings on record: EGFR binding, higher = more signal.
The target of test [8] is Follistatin-related protein 3 (Homo sapiens) (UniProt O95633). In words: compounds binding follistatin-related protein 3 – biochemical, small-molecule microarray, 635 nm fluorescence, primary screen (AID 1105).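 Also: score merges emission near 667 nm and signal to noise per printed spot across three slides.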 The settings on record: FSTL3 binding, higher = more signal.
In test [9] the target is Dickkopf-related protein 1 (Homo sapiens) (UniProt O94907). In words: small molecules binding DKK1 protein – biochemical, small-molecule microarray, 635 nm fluorescence scan, primary screen (AID 1106).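 Also: score merges emission near 667 nm with signal to noise over three replicate slides.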 To be noted: higher = more signal.
For test [10], the system named is Inhibin beta A chain (activin A). In words: small molecules binding activin A – biochemical, small-molecule microarray, 635 nm fluorescence scan, primary screen (AID 1107).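 Also: mouse activin A protein probed at 4.33 µg/mL on printed slides; score merges bound-protein fluorescence near 667 nm with spot signal-to-noise.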 The settings on record: INHBA, higher = more signal.

Fibroblast growth factor 10 (Homo sapiens), sequence (O15520 whole entry, looked up): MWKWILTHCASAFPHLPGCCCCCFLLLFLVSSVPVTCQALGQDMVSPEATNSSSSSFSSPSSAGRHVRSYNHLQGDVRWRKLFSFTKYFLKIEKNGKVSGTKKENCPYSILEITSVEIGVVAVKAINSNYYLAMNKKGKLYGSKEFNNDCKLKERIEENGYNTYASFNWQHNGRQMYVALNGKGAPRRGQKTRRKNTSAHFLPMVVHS
Dickkopf-related protein 1 (Homo sapiens), sequence (O94907 whole entry, looked up): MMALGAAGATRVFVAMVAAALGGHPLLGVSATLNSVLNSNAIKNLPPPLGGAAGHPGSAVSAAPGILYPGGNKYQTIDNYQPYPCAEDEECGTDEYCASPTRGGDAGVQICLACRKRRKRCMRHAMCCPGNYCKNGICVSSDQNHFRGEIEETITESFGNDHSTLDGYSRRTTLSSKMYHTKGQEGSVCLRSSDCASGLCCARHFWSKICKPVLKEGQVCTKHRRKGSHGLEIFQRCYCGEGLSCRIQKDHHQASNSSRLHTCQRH
Epidermal growth factor receptor (Homo sapiens), sequence (P00533 whole entry, looked up): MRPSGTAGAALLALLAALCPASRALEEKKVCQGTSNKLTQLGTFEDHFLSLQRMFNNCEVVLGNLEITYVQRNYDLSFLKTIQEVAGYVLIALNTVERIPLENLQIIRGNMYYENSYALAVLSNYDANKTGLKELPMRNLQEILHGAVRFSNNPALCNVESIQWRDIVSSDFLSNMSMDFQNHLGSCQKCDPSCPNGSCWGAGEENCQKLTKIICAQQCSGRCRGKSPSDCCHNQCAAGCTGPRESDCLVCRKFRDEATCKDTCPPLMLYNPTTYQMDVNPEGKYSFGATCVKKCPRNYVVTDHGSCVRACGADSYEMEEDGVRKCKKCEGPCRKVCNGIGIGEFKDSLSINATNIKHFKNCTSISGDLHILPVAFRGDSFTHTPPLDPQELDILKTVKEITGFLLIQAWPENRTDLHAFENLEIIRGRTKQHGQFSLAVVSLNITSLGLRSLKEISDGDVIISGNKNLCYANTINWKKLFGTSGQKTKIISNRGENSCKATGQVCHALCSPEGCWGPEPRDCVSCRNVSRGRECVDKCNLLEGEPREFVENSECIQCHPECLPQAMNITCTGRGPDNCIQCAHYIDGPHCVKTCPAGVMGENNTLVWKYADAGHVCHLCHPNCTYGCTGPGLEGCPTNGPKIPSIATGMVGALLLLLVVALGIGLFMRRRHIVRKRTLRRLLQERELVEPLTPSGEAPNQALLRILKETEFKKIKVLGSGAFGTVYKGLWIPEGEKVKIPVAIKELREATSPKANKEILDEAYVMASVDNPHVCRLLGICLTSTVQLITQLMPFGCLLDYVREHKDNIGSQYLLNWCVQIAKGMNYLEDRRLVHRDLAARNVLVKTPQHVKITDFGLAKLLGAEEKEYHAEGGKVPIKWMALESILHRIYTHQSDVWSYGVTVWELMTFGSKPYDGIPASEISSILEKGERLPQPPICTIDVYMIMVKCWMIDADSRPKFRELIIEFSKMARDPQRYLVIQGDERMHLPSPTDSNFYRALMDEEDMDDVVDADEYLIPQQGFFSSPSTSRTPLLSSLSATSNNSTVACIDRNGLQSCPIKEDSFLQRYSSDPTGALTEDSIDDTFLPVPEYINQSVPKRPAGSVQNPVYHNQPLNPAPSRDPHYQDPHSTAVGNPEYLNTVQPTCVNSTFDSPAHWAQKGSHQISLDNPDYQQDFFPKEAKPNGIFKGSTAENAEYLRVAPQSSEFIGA
Follistatin-related protein 3 (Homo sapiens), sequence (O95633 whole entry, looked up): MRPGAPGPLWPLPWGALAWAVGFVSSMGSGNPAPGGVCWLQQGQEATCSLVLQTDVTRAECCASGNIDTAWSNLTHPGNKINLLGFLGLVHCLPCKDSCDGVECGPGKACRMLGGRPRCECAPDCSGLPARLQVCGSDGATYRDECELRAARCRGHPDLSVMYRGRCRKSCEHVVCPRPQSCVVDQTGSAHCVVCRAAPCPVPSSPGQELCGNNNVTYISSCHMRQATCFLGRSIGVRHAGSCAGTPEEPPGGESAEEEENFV

In the case of `NC(=O)NCC#Cc1ccc2c(c1)[C@]1(C(=O)N2)[C@H](C(N)=O)[C@H]2C(=O)O[C@H](c3ccccc3)[C@H](c3ccccc3)N2[C@@H]1c1ccc(O)cc1`, the composite z-score in test [1] is 1.51; in test [2] it was -0.912; in test [3], -0.142; in test [5], 0.353; in test [6], -0.348; in test [7], -0.858. The composite z-score in test [8] is -0.0676; in test [9] it was -1.27; in test [10], 0.778. For the same compound, the z-score in test [4] was -0.712 (inactive).

For `O=C(NCCN1CCOCC1)C1N=C(c2ccc(OCCCO)cc2)N(c2ccccc2)O1` (stereo not given), the composite z-score was found to be 0.439 in [1]; 0.273 in test [2]; 0.766 in test [3]; 1.56 in test [5]; 1.08 in [6]; 0.837 in test [7]. For the same compound, the results for the composite z-score in test [8], in test [9] and in [10] were 0.751, 0.915 and 0.145, respectively. In [4], the z-score is -0.764 (inactive).

Regarding `CCOC(=O)C[C@H]1[C@H](OC(=O)c2ccc(C(=O)c3ccccc3)cc2)[C@@H](NC(=O)c2ccc3ccccc3c2)c2cc(OCCCO)ccc2N1C(=O)Cc1ccc(OC)cc1`, the composite z-score in test [1] was 1.14; in [2] it was 0.282; in test [3], 0.503; in [5], 0.545; in [6] it was 0.158; in [7] it was -0.16. The composite z-score is 0.303 in test [8], -0.213 in test [9] and 0.856 in test [10]. The z-score in [4] was -0.175 (inactive).

On to `COCCCNC(=O)[C@@H]1c2ccccc2C(=O)N(Cc2ccccc2Cl)[C@H]1c1ccc(CO)cc1`, for which the composite z-score in test [1] worked out at 0.471; in [2], 0.167; in [3] it was 0.199; in test [5], 0.629; in test [6] it was 1.17; in test [7], 0.245. In addition, the values for the composite z-score in [8], in test [9] and in [10] were 0.715, 0.412 and 0.975, respectively. Also, the z-score in test [4] was 0.5 (inactive).

As for `COC(=O)[C@@]1(Cc2ccc(F)cc2)[C@H]2c3cc(C(=O)N4CCCC4)n(Cc4ccc(S(C)(=O)=O)cc4)c3C[C@H]2CN1C(=O)c1ccccc1`, the composite z-score turned out to be 1.2 in test [1]; 1.14 in test [2]; 0.949 in [3]; 0.598 in test [5]; 0.108 in test [6]; 0.771 in test [7]. The composite z-score stood at 0.473 in test [8], 0.328 in [9] and 1.38 in test [10]. The z-score in test [4] was -0.501 (inactive).

`CN(C)CCCCCCNC(=O)[C@H]1C[C@H]2C(=O)N[C@@H](CCCCN)C(=O)N2[C@H]1c1cccc(OCCO)c1`: the composite z-score in [1] stood at 1.99; in test [2] it was 3.01; in [3] it was 1.72; in test [5] it was 1.43; in test [6], 1.48; in test [7] it was 1.63. Further, the composite z-score came to 1.65 in [8], 2.49 in test [9] and 1.43 in test [10]. Besides, the z-score in [4] is -0.361 (inactive).

On to `COCCCNC(=O)[C@]1(CCC(=O)OC(C)(C)C)N=C(c2ccc(OCCCO)cc2)O[C@@H]1c1ccccc1CN=[N+]=[N-]`, for which the composite z-score is 1.42 in test [1]; 0.639 in test [2]; 0.608 in [3]; 1.41 in test [5]; 1.3 in [6]; -0.504 in test [7]. Further, the results for the composite z-score in [8], in test [9] and in [10] were 0.35, -0.299 and 0.733, respectively. Besides, the z-score in test [4] is 0.378 (inactive).

Turning to `COC(=O)[C@H](Cc1ccccc1)N1CC2=C[C@@H](C3CC3)n3c(=O)n(C)c(=O)n3[C@H]2[C@@H]1[C@@H](O)Cc1ccccc1`, the composite z-score is 0.711 in test [1]; -0.412 in test [2]; -0.5 in [3]; 0.617 in test [5]; 0.658 in [6]; 0.217 in [7]. The composite z-score in [8] was determined as 0.868; in test [9] it was 0.312; in test [10], 0.289. Moreover, the z-score in [4] was -0.515 (inactive).

As for `CCCC[C@H]1OB(O)C[C@H]2C1=C(COC)Cn1c(=O)n(-c3ccccc3)c(=O)n12`, the composite z-score is -0.0483 in [1]; -0.383 in test [2]; -0.738 in [3]; 0.516 in test [5]; 0.302 in test [6]; 0.54 in [7]. Moreover, the results for the composite z-score in test [8], in test [9] and in test [10] were 0.517, 0.465 and 0.95, respectively. The z-score in test [4] is 0.271 (inactive).

Regarding `COc1ccc(C#Cc2ccc3c(c2)[C@]2(C(=O)N3)[C@H](c3ccccc3OCCO)N3[C@H](c4ccccc4)[C@H](c4ccccc4)OC(=O)[C@H]3[C@@H]2C(=O)Nc2nc3ccccc3s2)cc1`, the composite z-score in test [1] is 1.64; in test [2], -0.0008; in test [3], -0.197; in test [5], 1.09; in test [6] it was 1.31; in [7] it was 0.589. Besides, the composite z-score in test [8] stood at 1.27; in test [9] it was 0.62; in [10], 0.322. Further, the z-score in test [4] is -1.11 (inactive).

Take `C=C[C@H](OC)[C@@H](OC(=O)Nc1ccc(OC)cc1)c1ccc(O)c(F)c1`: the composite z-score is 0.68 in [1]; -0.446 in test [2]; 0.3 in test [3]; -0.0655 in test [5]; -0.499 in test [6]; -1.49 in test [7]. The figures for the composite z-score in [8], in test [9] and in test [10] were -1.19, -1.16 and -0.25, respectively. In addition, the z-score in test [4] is -1.27 (inactive).

Consider `O=C(N1CCCCC1)[C@]1(Cc2ccccc2)N=C(c2ccc(OCCCO)cc2)O[C@@H]1c1ccccc1`, for which the composite z-score was 1.05 in [1]; 0.887 in test [2]; 1.08 in test [3]; 0.956 in [5]; 0.669 in test [6]; -0.394 in [7]. Moreover, the composite z-score in test [8] was 0.512; in [9] it was -0.474; in test [10], 0.99. In addition, the z-score in test [4] is -0.555 (inactive).

Regarding `C=CCOC(=O)[C@H]1[C@@H]2C(=O)O[C@@H](c3ccccc3)[C@@H](c3ccccc3)N2[C@@H](c2ccc(OCCOC(=O)[C@H]3C[C@H]4C(=O)N[C@@H](CCCCNC(C)=O)C(=O)N4[C@H]3c3ccc(O)cc3)cc2)[C@]12C(=O)Nc1ccc(I)cc12`, the composite z-score in [1] was 1.33; in [2], -0.182; in test [3], -0.717; in [5], 0.707; in test [6], 1.11; in test [7], 0.506. Also, the composite z-score was 1.26 in test [8], 0.667 in test [9] and 1.02 in [10]. Besides, the z-score in test [4] is -0.0027 (inactive).

On to `COc1ccc([Si](C)(C)[C@H]2[C@H](CC(=O)N3Cc4ccccc4C[C@H]3CO)O[C@@]3(C(=O)N(Cc4cccc(N5CCC5=O)c4)c4ccccc43)[C@@H]2C)cc1`, for which the composite z-score is 1.31 in test [1]; -0.293 in test [2]; -0.325 in [3]; 1.05 in [5]; 0.716 in test [6]; 1.19 in test [7]. The composite z-score in test [8] is 1.42; in [9] it was 1.26; in test [10], 0.962. In addition, the z-score in test [4] is -0.205 (inactive).

`COCCOC(=O)N1C(=O)[C@@]2(c3cc(C#CCC(C(=O)OC)C(=O)OC)ccc31)[C@H](c1ccccc1OCCO)N1[C@H](c3ccccc3)[C@H](c3ccccc3)OC(=O)[C@H]1[C@@H]2C(=O)NC[C@H](O)c1ccccc1`: the composite z-score in test [1] is 1.36; in test [2] it was 0.877; in test [3], 0.326; in [5], 1.05; in test [6], 1.29; in test [7], 1.17. Also, the composite z-score was 1.23 in [8], 0.66 in test [9] and 0.619 in test [10]. The z-score in test [4] was 3.84 (inactive).
